APE1 inh: APE1 (human) endonuclease inhibition; P27695; recombinant APE1, TAMRA/BHQ-2 abasic DNA cleavage fluorescence; Potency, µM (top dose mostly 65.8 µM), for the others: top-dose activity change, negative = inhibition, actives largely listed as inhibitors; actives 0.35% (n = 350,000); AID 2517;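 also: plate controls were vehicle for no effect and reference inhibitor for full effect; nearly all actives have a fitted effect of over 55% in size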
Target sequence (P27695 whole entry, looked up): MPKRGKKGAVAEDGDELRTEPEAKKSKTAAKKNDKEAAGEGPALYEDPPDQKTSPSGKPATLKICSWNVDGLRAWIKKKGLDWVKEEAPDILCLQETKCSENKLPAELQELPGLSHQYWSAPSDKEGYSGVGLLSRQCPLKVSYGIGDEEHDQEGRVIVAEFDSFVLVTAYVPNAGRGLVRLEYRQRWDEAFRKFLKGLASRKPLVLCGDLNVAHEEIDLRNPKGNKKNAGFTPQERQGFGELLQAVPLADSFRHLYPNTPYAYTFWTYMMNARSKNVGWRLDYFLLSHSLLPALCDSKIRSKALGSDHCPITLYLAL
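Compound pre-exposure to 0.75 nM APE1, 15 min at ambient temperature. Reaction initiated with 50 nM TAMRA/BHQ-2 THF substrate, read immediately in kinetic mode, 525 nm excitation, 598 nm emission.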
JMJD2E inh: JMJD2E (human) inhibition; JMJD2E catalytic domain, FDH-coupled NADH fluorescence (FDH is formaldehyde dehydrogenase); actives 1.6% (n = 230,000); AID 2147; B2RXH2; Potency, µM (top dose mostly 57.1 µM), for the others: top-dose activity change, negative = inhibition, hits mostly inhibitors; active = well fitted inhibition curve with a large enough effect, not every such curve was filed as active; inconclusive = small, poorly fitted or top-dose-only effect, or another doubt; inactive = no such curve, though single readings can be large or run the other way;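 also: 0% = wells with enzyme and -100% = buffer wells without enzyme; nearly all actives have a fitted effect of over 50% in size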
Target sequence (B2RXH2 1-337 limits assumed): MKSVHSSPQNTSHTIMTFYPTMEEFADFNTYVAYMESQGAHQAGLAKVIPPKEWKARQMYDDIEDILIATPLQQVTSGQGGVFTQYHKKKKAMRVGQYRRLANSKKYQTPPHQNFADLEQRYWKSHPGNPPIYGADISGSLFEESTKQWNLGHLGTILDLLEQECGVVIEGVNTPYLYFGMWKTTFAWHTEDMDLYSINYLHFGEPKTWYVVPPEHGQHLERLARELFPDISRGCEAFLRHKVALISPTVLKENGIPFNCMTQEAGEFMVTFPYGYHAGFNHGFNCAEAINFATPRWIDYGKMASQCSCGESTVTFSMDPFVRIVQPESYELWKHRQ
PKM2 act: activators of human pyruvate kinase M2. Potency, µM (titrated, usually from 57.5 µM), for inactives: at the highest dose activation, most hits filed as activators. actives 0.34% (n = 260,000). purified PKM2, Kinase-Glo ATP luminescence, activation; response scale: 0% is enzyme alone, no compound; also: nearly all actives have a fitted effect of over 55% in size
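Purified hPK-M2 (>95%) run at intermediate activity with 0.1 mM ADP and 0.5 mM PEP in 50 mM imidazole pH 7.2, KCl, MgCl2; 1 h room temperature. ATP formed read by Kinase-Glo luminescence; normalized to uninhibited and no-enzyme controls.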
RECQ1 inh-1: RECQ1 (human) helicase inhibition | actives 0.54% (n = 240,000) | Potency, µM (series often up to 57.3 µM), inactives show at the top dose activity, negative = inhibition, actives largely listed as inhibitors | RECQ1 DNA unwinding, red fluorescence kinetic read | P46063;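 also: plate controls were vehicle for no effect and no enzyme for full effect; nearly all actives have a fitted effect of over 30% in size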
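RECQ1T1 50 nM; forked duplex (20 bp + 30-nt ss tails) 200 nM, ATP 2 mM final; pH 8.0, 2 mM MgCl2, 2.5 ug/ml poly(dI-dC); 15 min compound preincubation; discontinuous kinetic read over 2 h at RT.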
BLM inh: blocks DNA unwinding by human BLM helicase | recombinant BLM DNA unwinding, fluorescence dequenching | Potency, µM (series often up to 56.1 µM), for inactives: at the highest dose activity change, negative = inhibition, hits mostly inhibitors | actives 0.2% (n = 350,000);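 also: plate controls were vehicle for no effect and no enzyme for full effect; nearly all actives have a fitted effect of over 35% in size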
RECQ1 inh conf: confirmation of human RECQ1 helicase inhibitors. shares compounds with RECQ1 inh-1. RECQ1 helicase DNA unwinding, fluorescence. Potency, µM (doses to about 229 µM), for the others: at the highest dose activity change, negative = inhibition, most hits filed as inhibitors. actives 28% (n = 610); also: nearly all actives have a fitted effect of over 45% in size
ADP FP counter: ADP displacement flagged in RECQ1 inhibitor counter-screen. shares compounds with RECQ1 inh-1. Potency, µM (highest dose often 228 µM), without a hit: top-dose activity change, negative = inhibition, hits mostly inhibitors. ADP fluorescence polarization displacement counterscreen. actives 27% (n = 530). AID 2711; also: nearly all actives have a fitted effect of over 45% in size
RECQ1 inh-2: blocks human RECQ1 DNA unwinding; shares compounds with RECQ1 inh-1; Potency, µM (highest dose often 119 µM), for the others: at the highest dose activity, negative = inhibition, actives largely listed as inhibitors; actives 15% (n = 1,100); AID 504841; recombinant RECQ1 DNA unwinding, red fluorescence; also: nearly all actives have a fitted effect of over 50% in size
Starred values were filed as active, the others as inactive; i = inactive; ? = inconclusive; . = no result shown; [ ] = another dose, or the depositor's remark. Only a selection was taken, and hits are over-represented in it overall. Unless noted, calls follow the shape of the dose curve; as a rule, active = well fitted curve in the direction sought with a large enough effect; inconclusive = small, poorly fitted or top-dose-only effect, or another doubt; inactive = no such curve, though single readings can be large; an effect the other way counts as inactive or inconclusive. Unless noted, % is scaled to controls: 0 for no effect and ±100 for the full control effect; potency is read from the fitted curve at half-maximal effect.

SMILES	APE1 inh	JMJD2E inh	PKM2 act	RECQ1 inh-1	BLM inh	RECQ1 inh conf	RECQ1 inh-2	others
COc1ccc(-n2c(O)c(/C=N/Nc3nc(C)cc(C)n3)c3ccccc3c2=O)cc1OC	1.2%	?	11.0%	-12.5%	-25.1%	.	.
CCCOc1ccc(/C=c2\sc3nc(-c4ccco4)nn3c2=O)cc1OCC	?	-6.2%	-0.7%	?	-1.5%	.	.
CCOc1ccc(S(=O)(=O)NCc2cccn2Cc2cccc(C)c2)cc1	.	.	.	.	-1.7%	.	.
O=C(CSc1n[nH]c(-c2ccc(S(=O)(=O)N3CCCCC3)cc2)n1)Nc1nccs1	?	?	-1.4%	i	-6.1%	-6.4%	.	ADP FP counter=25.1%
CC(=O)OC1C=C[C@@H](OC(C)=O)C1 (stereo partly drawn)	0.3%	.	.	16.8%	-3.7%	.	.
Cc1nc2cc(C)c(C)cc2s1	-4.2%	8.7%	2.4%	-1.0%	-2.6%	.	.
COc1ccc2cc(C(C)c3nc4ccccc4c(=O)n3N)ccc2c1 (stereo not drawn)	5.0%	-22.5%	5.1%	28.2µM*	-10.0%	.	-23.1%
COc1ccc(CN(C(=O)c2ccc(-c3ccccc3)[nH]2)C(C(=O)NCC2CCCO2)c2ccc(C)o2)cc1 (stereo not drawn)	6.1%	?	1.2%	25.1µM*	-11.9%	.	-11.7%
CCC(=O)NC[C@H](Cc1ccc(OCCc2nc(-c3ccccc3)oc2C)cc1)N/C(C)=C\C(=O)c1ccc(C(F)(F)F)cc1	6.3%	.	.	-7.2%	-19.2%	.	.
CC1CC2OC2/C=C\C=C/C(=O)Cc2c(Cl)c(O)cc(O)c2C(=O)O1 (stereo not drawn)	-0.3%	.	.	-3.4%	-2.5%	.	.
Cn1cnnc1Sc1ccc(/C=C/C(=O)c2ccc(O)cc2)cc1[N+](=O)[O-]	?	1.4%	?	?	-7.6%	.	.
CS(=O)(=O)N1CCN(c2ccc([N+](=O)[O-])c(NCc3ccc(Cl)cc3)c2)CC1	2.0%	-2.8%	0.8%	31.6µM*	15.8µM*	.	?
COCCn1c(=O)c(-c2ccc(OC)cc2)nc2cnc(N3CCN(C)CC3)nc21	13.9%	.	.	-4.4%	-10.2%	.	.
O=C(O)c1c2c(nc3ccc(S(=O)(=O)N4CCC(C(=O)N5CCCCC5)CC4)cc13)CCCC2	-10.4%	?	0.9%	?	-5.6%	.	8.3%
CC(=O)c1c(C)[nH]c(C(=O)Nc2ccc(C)c(S(=O)(=O)N(C)C)c2)c1C	-5.1%	4.3%	10.5%	-0.9%	-5.5%	.	.
CCOC(=O)CNC(=O)CSc1nnc(-c2ccco2)n1N	-7.3%	0.5%	-12.5%	i	-4.1%	.	.
O=C(NC(Cc1ccccc1)C(=O)O)/C(=C/c1ccco1)NC(=O)c1cccc([N+](=O)[O-])c1 (stereo not drawn)	-9.7%	-6.5%	2.1%	i	-1.5%	4.5%	.	ADP FP counter=-3.7%
NC(=O)c1ccc(OCC(F)(F)C(F)(F)C(F)(F)C(F)(F)C(F)(F)C(F)F)cc1	-11.3%	0.1%	0.1%	i	-6.2%	.	.
O=C(O)CCCCCn1c(SCc2cc(=O)n3cc(Cl)ccc3n2)nc2ccsc2c1=O	6.0%	-6.4%	3.4%	-0.7%	-5.9%	?	.	ADP FP counter=?
Oc1ccc(N2CCN(c3nc(-c4cccs4)nc4ccccc34)CC2)cc1	19.5%	?	0.4%	?	-5.8%	.	?
COc1cccc2c1C(=O)c1c(O)c3c(c(O)c1C2=O)C[C@@](O)(C(=O)CO)C[C@@H]3OC1C[C@@H](N)[C@H](O)[C@H](C)O1 (stereo partly drawn)	10µM*	.	.	15.8µM*	28.2µM*	.	.	ADP FP counter=0.398µM*
Cc1ccc(/C=C/C(=O)NCc2ccccn2)o1	?	-22.6%	?	?	?	.	17.8µM*
CCC(/C=C1\Sc2ccc(OC)cc2N1CCO)=C\c1sc2ccc(OC)cc2[n+]1CCO	?	2.1%	-55.5%	12.6µM*	?	.	44.7µM*
NCCCCCCC(O)(P(=O)(O)O)P(=O)(O)O	2.4%	.	.	-9.4%	2.2%	.	.
N=C1/C(=C\c2coc3ccccc3c2=O)C(=O)N=C2SC(c3ccncc3)=NN12	-3.2%	280.6%	22.5%	?	?	.	?
SMILES	APE1 inh	JMJD2E inh	PKM2 act	RECQ1 inh-1	BLM inh	RECQ1 inh conf	RECQ1 inh-2	others
Cc1cc(C)c2c(=O)n(CC(=O)NC3CCCC3)sc2n1	2.6%	?	-22.0%	-2.0%	0.0%	.	.
Cc1ccccc1-c1cncnc1NCc1cccs1	-2.4%	.	.	-11.9%	-1.8%	.	.
CCn1cc(C(=O)N(C)c2cc(C)ccc2C)c2cc(OC)c(OC)cc2c1=O	.	.	.	.	0.6%	.	.
COc1cc(/C=N/n2c(-c3ccccc3)n[nH]c2=S)cc(OC)c1O	?	-1.2%	1.7%	-4.2%	-1.0%	.	.
CCSc1ncc(/C=N/Nc2ccccc2)n1C	1.4%	2.2%	9.2%	6.5%	-4.4%	.	.
O=S(=O)(Nc1c(F)cccc1F)c1ccc2c(c1)OCCO2	-1.7%[12.4 µM]	.	-3.7%	.	2.0%	.	.
O=C(O)CN=C1CC(c2ccccc2)CC(=O)/C1=C(/O)CCCN1C(=O)c2ccccc2C1=O (stereo not drawn)	-9.5%	4.1%	-1.8%	i	1.3%	?	.	ADP FP counter=6.2%
COC(=O)CSc1n[nH]c(=S)s1	-0.6%	-15.6%	2.7%	-0.2%	-1.4%	.	.
O=C1c2ccccc2NC(c2ccc(-c3ccc(-c4ccccc4)cc3)o2)N1O (stereo not drawn)	15.1%	.	.	.	.	.	.
COc1ccc(-n2c(O)c(/C=N/NS(=O)(=O)c3cc(C)ccc3C)c3ccccc3c2=O)cc1OC	?	?	-0.3%	14.1µM*	-16.5%	.	50.1µM*
COCCN1C=C(C(=O)OC)C(c2ccc3c(c2)OCO3)C(C(=O)OC)=C1	2.5%	?	1.1%	i	-6.7%	.	.
C=CCOc1ccccc1/C=c1\sc2nc(=O)c(C)nn2c1=O	?	1.7%	1.0%	?	-7.6%	.	?
CCOC(=O)C(C(=O)OCC)N(Cc1cc(OC)ccc1OC)C(=O)C1CC(CO[Si](C)(C)C(C)(C)C)=CN1C(=O)OC(C)(C)C (stereo not drawn)	20.5%	.	.	i	1.5%	.	.
O=C1NC(=S)S/C1=C\C=C\c1ccc([N+](=O)[O-])o1	2.82µM*	20µM*	-10.6%	12.6µM*	-14.4%	?	.

High-throughput results as filed in PubChem BioAssay.
